Data reported in PubChem BioAssay AID485290 (National Center for Advancing Translational Sciences (NCATS), 2010).
Out of some 350,000 compounds screened, about 990 (0.28%) were called active. A call without a number means that no potency is given here. Inconclusive results (about 2%) are left out. Calls follow the shape of the dose curve; as a rule, active = well fitted inhibition curve with a large enough effect; inconclusive = small, poorly fitted or top-dose-only effect; inactive = no such curve, though single readings can be large or run the other way. The sample as a whole holds a higher share of actives than the screen did.

The molecules below were run against Tyrosyl-DNA phosphodiesterase 1 (Homo sapiens) (UniProt Q9NUW8) (assay: qHTS Assay for Inhibitors of Tyrosyl-DNA Phosphodiesterase (TDP1)). Details: recombinant TDP1, AlphaScreen DNA substrate cleavage; series mostly up to 130 µM.
Tyrosyl-DNA phosphodiesterase 1 (Homo sapiens), sequence (Q9NUW8 whole entry, looked up): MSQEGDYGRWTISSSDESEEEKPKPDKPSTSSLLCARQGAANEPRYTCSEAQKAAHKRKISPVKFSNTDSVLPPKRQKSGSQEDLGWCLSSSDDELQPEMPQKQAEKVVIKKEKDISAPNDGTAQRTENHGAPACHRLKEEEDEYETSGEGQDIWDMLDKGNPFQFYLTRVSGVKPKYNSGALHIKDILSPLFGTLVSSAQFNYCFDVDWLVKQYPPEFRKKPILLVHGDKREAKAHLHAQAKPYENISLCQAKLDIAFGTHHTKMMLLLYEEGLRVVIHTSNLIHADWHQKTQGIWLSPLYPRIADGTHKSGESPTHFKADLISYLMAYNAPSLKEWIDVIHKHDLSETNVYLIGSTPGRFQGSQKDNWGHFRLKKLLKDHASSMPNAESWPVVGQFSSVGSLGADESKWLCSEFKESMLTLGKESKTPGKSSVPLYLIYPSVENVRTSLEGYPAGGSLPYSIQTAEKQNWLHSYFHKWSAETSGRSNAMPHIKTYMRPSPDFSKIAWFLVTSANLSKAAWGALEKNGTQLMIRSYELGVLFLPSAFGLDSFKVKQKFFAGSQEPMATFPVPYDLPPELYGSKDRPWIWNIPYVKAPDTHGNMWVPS
Outline: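 Compounds were preincubated with Tdp1 (1 nM final) for 15 min at room temperature before substrate (15 nM final) started a 5 min reaction; beads (10 ug/ml final) were then added for 10 min before AlphaScreen detection.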
Also: nearly all actives have a fitted effect of over 40% in size.
Potency is read from the fitted curve at half-maximal effect.

Structure (SMILES)	Potency
CCOC(=O)N1CCc2c(sc(NCc3cccc(F)c3)c2C(=O)Nc2ccccc2OCC)C1	inactive
CCc1ccccc1NC(=O)c1ccc2nc(CCc3ccccc3)oc2c1	inactive
O=C(NCc1ccccn1)c1ccc2nc(-c3ccco3)c(-c3ccco3)nc2c1	8.91 µM (active)
COc1ccc(-c2cn3nc(N4CCCC(C(=O)NCCCOC(C)C)C4)sc3n2)cc1 (stereo not drawn)	inactive
CCc1cccc(C)c1N(C(=O)Cn1c(CO)nc2ccccc21)C(C)COC (stereo not drawn)	inactive
CC1(C)C(=O)Nc2ccccc2N1C(=O)COC(=O)Cn1cnc2ccccc2c1=O	inactive
Cc1ccc2nc(-c3ccncc3)cc(C(=O)Nc3ccncc3)c2c1	inactive
O=C(NCc1nnc(C(=O)Nc2ccc(C(F)(F)F)cc2Cl)o1)c1ccccc1	inactive
COc1ccc(OC)c(CNC(=O)CCc2nc(-c3cccs3)no2)c1	inactive
Cc1cc(/C=C2\SC(=Nc3ccc(N4CCOCC4)cc3)N(C)C2=O)c(C)n1-c1cccnc1	inactive
O=C(CSc1nc2ccc(Nc3nc(N4CCOCC4)nc(N4CCOCC4)n3)cc2s1)NCc1ccco1	inactive
Oc1ccc(Cl)cc1C1C=C(c2ccc3c(c2)OCO3)NC(c2ccc(F)c(Br)c2)N1 (stereo not drawn)	inactive
Cc1ccc(-c2nn3c(=O)cc(CN4CCN(C(=O)Nc5cccc(C(F)(F)F)c5)CC4)nc3s2)cc1	inactive
O=C(Nc1ccc(F)cc1F)c1ccc2c(=O)n3c(nc2c1)CCCCC3	inactive
COC(=O)Cc1ccc(N(Cc2ccccc2F)S(=O)(=O)c2ccc(Br)cc2)cc1	inactive
O=c1nc(N/N=C/c2ccco2)cn[nH]1	31.6 µM (active)
COC(=O)c1ccccc1S(=O)(=O)Nc1ccc(OC)cc1	inactive
CN(C)C(CNC(=O)c1ccc(OCc2cn3ccccc3n2)cc1)c1ccco1 (stereo not drawn)	14.1 µM (active)
Cc1cc2c(s1)c1cnn(Cc3c(F)cccc3Cl)c(=O)c1n2C	inactive
Cc1ccc(Nc2nc(N3CCOCC3)nc(N3CCOCC3)n2)cc1Cl	22.4 µM (active)
Cc1cc(C)cc(C(=O)NC2C(=O)N3C(C(=O)O)=C(CSc4nnc(C)s4)CSC23)c1 (stereo not drawn)	inactive
CC(C)COC(=O)c1ccc(NC(=O)C2C3C=CC(C3)C2C(=O)O)cc1 (stereo not drawn)	inactive

Structure (SMILES)	Potency
CCCOc1ccc(NC(=O)CC2C(=O)N(c3ccccc3)C(=O)N2Cc2ccco2)cc1 (stereo not drawn)	inactive
COC(=O)c1ccc(NC(=O)CSc2n[nH]c(-c3ccccc3)n2)cc1	inactive
CN(CCOc1ccccc1)C(=O)c1cc(COc2c(F)cccc2F)on1	inactive
CC(C)c1ccc(NC(=O)C2CCN(c3nc(-c4ccc(C(C)C)cc4)no3)CC2)cc1	inactive
C=C1c2cccc(OC)c2O[C@H](C(=O)OCC)[C@@H]1CCCCCC	35.5 µM (active)
CC(=O)c1sc2nc(SCC(=O)N3CCCCC3)[nH]c(=O)c2c1C	inactive
O=C1CSc2ccc(C(=O)NCc3ccccn3)cc2N1	inactive
CC(=O)NCc1ccc(-c2csc(NC(=O)CCCc3nc4ccccc4c(=O)[nH]3)n2)cc1	inactive
COc1ccc(CCNc2ncnc3c2cnn3-c2ccc(C)cc2)cc1	inactive
NC(=O)CSc1nnc(NC(=O)c2ccc(Br)o2)s1	56.2 µM (active)
Oc1ccc(Br)cc1C1C=C(c2ccc3c(c2)OCO3)NC(c2ccc(Cl)cc2)N1 (stereo not drawn)	inactive
O=C(O)CSc1ccc(S(=O)(=O)N2CCCC2)cn1	inactive
O=C(Nc1nc(-c2cccnc2)cs1)c1ccccc1F	inactive
CCOC(=O)c1sc2nc(CSc3ccccc3)[nH]c(=O)c2c1C	inactive
C=CC(COCc1ccccc1)N(Cc1ccccc1)S(=O)(=O)c1ccccc1Br (stereo not drawn)	inactive
O=C(Cc1ccc([N+](=O)[O-])cc1)N/N=C/c1ccco1	inactive
CCOc1cccc(C(=O)Nc2nnc(S(=O)(=O)N(C)c3ccc(C)cc3)s2)c1	inactive
CN(CCOc1ccccc1)C(=O)c1cc(-c2ccco2)nc2ccccc12	inactive
Cc1ccc2nc(-c3ccncc3)cc(C(=O)Nc3ccc4c(c3)OCCO4)c2c1	inactive
NC(=O)C1CCN(C(=O)c2cccc(NC(=O)c3nsc4ccccc34)c2)CC1	inactive
CCc1ccc(NC(=O)CN2CCSc3ccc(S(=O)(=O)N4CCCC4)cc32)cc1	inactive
